CHO-K1 Ca antag: nonselective inhibitor or artifact in parental CHO-K1 cells. ATP-induced calcium, Fluo-8 fluorescence. inhibition, % at 3 µM. hit rate 0.6% among 360,000;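 active = inhibition above a per-plate cutoff, the plate's mean sample inhibition plus 3 SD, cut at about 24% in these data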;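 note: 0% = DMSO plus EC80 ATP and 100% = DMSO alone without ATP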
M1 PAM: human M1 muscarinic receptor positive allosteric modulators, primary screen, CHO-K1 cells, Fluo-8 calcium fluorescence, 1536-well. Muscarinic acetylcholine receptor M1 (Homo sapiens), P11229. CHO-K1 hM1, ACh EC20; 0% = ACh EC20, 100% = maximal ACh. activation, % at 3 µM. hit rate 0.088% among 360,000; in the data active = activation above about 19%, passing the limit was not always enough
Target sequence (P11229 whole entry, looked up): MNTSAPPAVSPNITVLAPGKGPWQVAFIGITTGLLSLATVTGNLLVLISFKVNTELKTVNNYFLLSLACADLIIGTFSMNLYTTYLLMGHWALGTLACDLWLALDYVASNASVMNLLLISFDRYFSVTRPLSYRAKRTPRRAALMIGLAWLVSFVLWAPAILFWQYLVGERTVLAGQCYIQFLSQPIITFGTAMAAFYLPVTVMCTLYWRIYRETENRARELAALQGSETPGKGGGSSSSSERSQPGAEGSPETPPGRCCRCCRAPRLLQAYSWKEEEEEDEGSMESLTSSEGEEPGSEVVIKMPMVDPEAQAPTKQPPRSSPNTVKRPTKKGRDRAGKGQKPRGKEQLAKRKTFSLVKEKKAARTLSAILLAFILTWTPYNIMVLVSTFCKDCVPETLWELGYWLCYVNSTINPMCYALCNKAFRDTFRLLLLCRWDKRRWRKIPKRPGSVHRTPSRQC
CHRM1 agonist: human M1 muscarinic receptor agonists, primary screen, Fluo-8 calcium fluorescence, CHO-K1 cells, HTS | CHO-K1 hM1, agonist mode; 0% DMSO, 100% acetylcholine EC100 | Muscarinic acetylcholine receptor M1 (Homo sapiens), P11229 | hit rate 0.33% among 360,000 | activation, % at 3 µM;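 active = activation above the run's mean compound activation plus 3 SD, cut at about 16% in these data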;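 note: peak over basal fluorescence ratio within a 140 s kinetic read after compound addition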
CHO-K1 Ca PAM: nonselective calcium activators in parental CHO-K1 cells, primary screen, counter-screen for M1 PAM project, cell-based, Fluo-8 calcium fluorescence, full deck, 1536-well. ATP EC20; 0% at ATP EC20, 100% at ATP max. activation, % at 3 µM. hit rate 0.02% among 360,000. AID 602247, 2012;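 active = activation above the run cutoff, the mean activation of all test compounds plus 3 SD, cut at about 40% in these data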;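 note: peak over basal fluorescence ratio in a 140 s read after ATP addition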
M1 ag parental: counter-screen for M1 agonists: effect in parental CHO-K1 cells | Fluo-8 calcium fluorescence; scaled to maximal ATP response, vehicle zero | activation, % at 3 µM | hit rate 0.48% among 360,000 | AID 602248, 2012; in the data active = activation above about 15%;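 note: untransfected CHO-K1 host cells lacking M1 receptor as counterscreen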
CHRM1 antagonist: human M1 muscarinic receptor antagonists, primary screen, CHO-K1 cells, Fluo-8 calcium fluorescence, 1536-well; CHO-K1 hM1, ACh EC80 antagonist; inhibition, % at 3 µM; hit rate 1.3% among 360,000; AID 588852, 2011;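 active = percent inhibition above its own plate's cutoff, namely the mean of that plate's compound wells plus 3 SD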;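 note: peak over basal fluorescence ratio during 140 s after agonist addition; 0% = ACh EC80 plus DMSO and 100% = DMSO alone without agonist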
* = called active by the depositor; . = no result given. Sampled rows, rich in hits. Any-hit rate of the full collection: about 2.3%.

SMILES	CHO-K1 Ca antag	M1 PAM	CHRM1 agonist	CHO-K1 Ca PAM	M1 ag parental	CHRM1 antagonist
Cc1ccc(N2C(=O)CSC23C(=O)Nc2ccccc23)cc1 (centres undefined)	-3	-19	-5	11	0	41*
CC(CCc1ccc(O)cc1)N1CCC(Oc2ccc(C(=O)N3CCCC3)cc2)CC1 (centres undefined)	-7	-9	-6	0	1	11
CN(c1ccccc1)S(=O)(=O)c1ccc(C(=O)NCC(c2ccco2)N2CCCCC2)cc1 (centres undefined)	-18	-19	-6	14	4	36*
COc1ccc(-c2cc(C(F)(F)F)n3nc(C(=O)Nc4c(C)n(C)n(-c5ccccc5)c4=O)c(Cl)c3n2)cc1	26*	-9	-6	-15	0	1
Cc1cc(NC(=O)Cn2cc([N+](=O)[O-])cn2)no1	-2	-1	-1	1	0	-1
NC(=O)c1ccsc1NC(=O)COC(=O)Cc1ccsc1	-2	-1	5	7	6	-4
COCCCN1CC(=O)N2C(c3ccccc3)c3[nH]c4ccccc4c3C[C@H]2C1=O (some centres undefined)	-11	3	-8	-10	1	-9
O=C(COC(=O)CNC(=O)c1ccc(Br)o1)Nc1ccc2c(c1)OCCO2	5	3	4	3	1	-1
CCn1c(C)c(C(C)=O)c(N2CCN(C(c3ccccc3)c3ccccc3)CC2)nc1=S	14	-30	-7	-16	5	54*
COc1ccccc1CNC(=O)c1ccccc1OCc1ccc(F)cc1	-10	-15	0	44*	42*	7
Cc1ccccc1-n1ncc(C(C)NS(=O)(=O)c2ccccc2Cl)c1C (centres undefined)	-12	12	0	7	1	-21
COc1cccc(S(=O)(=O)Nc2cccc(C(=O)N3CCCC3)c2)c1	6	5	-2	-9	2	5
Cc1c(Cl)cccc1NC(=S)N(CCCN1CCOCC1)Cc1cccs1	-9	-24	-9	3	1	82*
O=S(=O)(Nc1ccc(S(=O)(=O)N2CCCC2)cc1)c1ccc(F)cc1	-19	15	-1	30	2	-16
N#CNC(=Nc1ccccc1)SCc1ccc(C(=O)O)cc1	13	7	-1	-10	0	0
COc1ccccc1C(CNC(=O)c1ccc(NS(=O)(=O)c2ccc3c(c2)OCCO3)cc1)N(C)C (centres undefined)	15	-15	8	-20	0	40*
Cc1cc(C(=O)COc2ccc(C#N)cc2)c(C)n1-c1ccc2c(c1)OCO2	32*	-10	-9	-6	0	3
C=C1CCN(c2ccc(C(=O)NCCC)cc2[N+](=O)[O-])CC1	-14	3	-4	3	0	-5
N#C/C(N=Nc1ccccc1O)=N\Nc1ccccc1O	10	-12	1	4	16*	25
Cc1cc(=O)[nH]c(SCc2cccc(Br)c2)n1	-5	3	0	3	1	-43
Cc1nc(N)c2c(Cc3cccc4ccccc34)nn(C(C)(C)C)c2n1	-12	5	-1	17	1	-8
COc1ccccc1CNC(=O)COc1cc2c(c3oc(=O)cc(C)c13)CCC(C)(C)O2	1	-25	-5	-14	1	34*
Cc1ccc(S(=O)(=O)N(c2ccc(Br)cc2)C2C=CS(=O)(=O)C2)cc1 (centres undefined)	-9	9	-5	14	0	-11
CCCC(=O)C1=C(O)C(C(=O)OC)C(C)(C)CC1=NCCc1ccccc1 (centres undefined)	8	21	2	-18	0	-21
CCOC(=O)C1CCCN(C(=O)Cn2nc(C)n3c(cc4c(OC)cccc43)c2=O)C1 (centres undefined)	-9	-3	21*	10	0	4
SMILES	CHO-K1 Ca antag	M1 PAM	CHRM1 agonist	CHO-K1 Ca PAM	M1 ag parental	CHRM1 antagonist
CSCCC(C(=O)Nc1c(C)cccc1C)N1CCN(c2ccc(C(F)(F)F)cn2)CC1 (centres undefined)	-14	-3	-3	4	0	-16
CCOC(=O)c1c(C)n(C)c2cc(Br)c(C)cc12	-11	5	2	0	0	-5
CCC(c1ccc(O)cc1)C(CC)c1ccc(O)cc1 (centres undefined)	7	-13	-4	5	0	-2
COc1ccccc1N(C)S(=O)(=O)c1ccc(C(=O)N(C)Cc2ccc(OC(F)F)cc2)cc1	13	-14	0	-20	10	27*
Cc1cc(C)c(C)c(S(=O)(=O)NCc2cccnc2)c1C	-33	6	0	12	4	-4
CCOc1ccc(CN(C)CC(=O)Nc2cccc(S(=O)(=O)N(C)c3ccccc3)c2)cc1	0	-4	-6	7	18*	9
O=C(Nc1cc(Cl)c(Cl)cc1Cl)c1cccnc1	-4	7	-3	-7	2	-5
CCN(CC)S(=O)(=O)c1cccc(C(=O)N/N=C/c2ccc(OC)c(O)c2)c1	27*	8	2	-14	1	2
O=S(=O)(c1ccc(N2CCN(CCO)CC2)nc1)N1CCOCC1	-9	9	-1	2	1	-18
CC(OC(=O)Cc1ccccc1[N+](=O)[O-])C(=O)NC(=O)NC1CCCCC1 (centres undefined)	-16	2	-1	-2	4	-3
COCCC(=O)NNS(=O)(=O)c1ccc(Cl)cc1	-7	5	-8	21	0	-1
C=CCOc1ccccc1CN(CCc1ccccc1)C(=O)c1cccc(S(C)(=O)=O)c1	-5	-3	-5	8	16*	4
Cc1cc(C)nc(/N=C(\N)Nc2cccc(OCc3ccccc3)c2)n1	22	-28	26*	-30	46*	59*
O=C(Nc1ccc(N2CCOCC2)cc1)c1ccc([N+](=O)[O-])o1	5	10	-2	-6	1	-6
COc1cc(SC)ccc1C(=O)NNC(=O)c1cc(C)oc1C	-11	-2	0	-15	0	16
CCN(CC)c1ccc(/C=N/n2c(-c3ccccc3Br)n[nH]c2=S)cc1	16	-26	-7	-22	3	81*
COc1ccc(NC(=O)C2(C)CCCN(C(C)C)C2)cc1OC (centres undefined)	-13	34*	2	8	0	-33
CC(=O)Nc1cccc2c1C(=O)N(c1cccc(C)c1)C2=O	2	2	-2	7	0	2
COc1ccccc1N1CCN(C(=O)c2oc3c(c2C)C(=O)CC(C)(C)C3)CC1	28*	-14	2	-26	10	34

Compound activity: PubChem, The Scripps Research Institute Molecular Screening Center
